About 83,000 compounds went through this panel and 20% of them were active in at least one assay; those are over-represented in the sample as a whole.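 Cells were grown in 96-well plates and exposed to the test compound at a single concentration for 48 hours; results are reported as percent growth, with values below 10 considered active.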 Unmarked numbers belong to inactive results. Activity calls are given as the source filed them.

The source of these data is PubChem BioAssay (NCI).

Test systems include HCT-15 colon; HT29 colon; SNB-75 CNS; U251 CNS; PC-3 prostate; SK-MEL-5 melanoma; UACC-62 melanoma; LOX IMVI melanoma; SK-MEL-28 melanoma; SK-MEL-2 melanoma; EKVX NSCLC; SN12C renal; TK-10 renal; ACHN renal; CAKI-1 renal; CCRF-CEM leukemia; MOLT-4 leukemia; UO-31 renal; A498 renal; SNB-19 CNS.
Common to all, as to assay: NCI-60 one-dose screen, 48 h (100 = growth as untreated, 0 = no growth, -100 = all killed)
Holding throughout (details): 10 µM unless noted

For `COc1ccc(C/C(C)=C(/c2ccc(OCCCN(C)C)cc2)c2ccc(OC(C)=O)cc2)cc1`, the growth in the assay with HCT-15 colon was 19.3%; with HT29 colon it was 4.9% (active); with SNB-75 CNS it was 74.1%; in the assay on U251 CNS it was 61.7%; in the assay on PC-3 prostate, 79.3%; in the assay on SK-MEL-5 melanoma, 69.6%. In addition, the growth in the assay on UACC-62 melanoma was 51.3%; in the assay with LOX IMVI melanoma, 47.8%; in the assay on SK-MEL-28 melanoma it was 2.23% (active); in the assay with SK-MEL-2 melanoma, 101%; with EKVX NSCLC, 80.9%; in the assay with SN12C renal it was 80.8%. The growth was 98.9% with TK-10 renal; 85% in the assay with ACHN renal; 81.6% with CAKI-1 renal; 63.1% with CCRF-CEM leukemia; 55.9% with MOLT-4 leukemia.

As for `COCCCN1CC(O)=C(c2nc(-c3ccc(C)cc3)cs2)C1=N`, the growth in the assay with HCT-15 colon is 110%; in the assay with HT29 colon, 128%; in the assay on SNB-75 CNS, 154%; in the assay on U251 CNS, 100%; in the assay on SK-MEL-5 melanoma, 103%; in the assay on UACC-62 melanoma it was 103%. Besides, the growth is 102% with LOX IMVI melanoma; 159% in the assay on SK-MEL-28 melanoma; 113% in the assay on SK-MEL-2 melanoma; 97.3% in the assay on EKVX NSCLC; 92.9% in the assay on SN12C renal; 80.6% in the assay on UO-31 renal. For the same compound, the growth with TK-10 renal was 138%; with ACHN renal it was 111%; in the assay with CAKI-1 renal it was 96.1%; with A498 renal, 93.3%; with MOLT-4 leukemia it was 86.4%.

For the compound `O=S(=O)(NCCCNc1nccc(-c2c(-c3cccc(F)c3)nc3sccn23)n1)c1cccc(F)c1`, the growth in the assay on HCT-15 colon was 22.6%; with HT29 colon, 30.6%; in the assay with SNB-75 CNS, 88.6%; in the assay with U251 CNS, 70%; with PC-3 prostate, 27.1%; in the assay with SK-MEL-5 melanoma, 13.5%. The growth was 39% in the assay with LOX IMVI melanoma; 68.3% in the assay on SK-MEL-28 melanoma; 47.6% in the assay with SK-MEL-2 melanoma; 52.4% with EKVX NSCLC; 56.3% in the assay with SN12C renal; 28.2% in the assay with UO-31 renal. The growth in the assay with TK-10 renal is 72.3%; in the assay with ACHN renal, 42.5%; in the assay on CAKI-1 renal, 41.5%; in the assay with CCRF-CEM leukemia it was 24.7%; with MOLT-4 leukemia it was 9.94% (active).

With `COc1cc(/C=N/NC(=O)c2cnn3c2NC(c2ccccc2)C3)ccc1Oc1ccccc1` (stereo not given), the growth in the assay on HCT-15 colon was 16.8%; in the assay with HT29 colon, 0.454% (active); in the assay with SNB-75 CNS it was 27.6%; in the assay with U251 CNS, 27.1%; in the assay on PC-3 prostate, 19.6%; in the assay on SK-MEL-5 melanoma, 28.1%. The growth was 12.6% in the assay with UACC-62 melanoma; 37.2% in the assay with LOX IMVI melanoma; 34.9% in the assay with SK-MEL-28 melanoma; 58.1% in the assay with EKVX NSCLC; 63.8% in the assay on SN12C renal; 51.5% in the assay on UO-31 renal. In addition, the growth is 46.8% in the assay on TK-10 renal; 27.6% in the assay with ACHN renal; 26% in the assay with CAKI-1 renal; 29.3% in the assay with CCRF-CEM leukemia; 49.7% in the assay on MOLT-4 leukemia.

`COc1cc(-c2csc(NC(=O)c3cc(F)cc(C(F)(F)F)c3)n2)cc(OC)c1OC`: the growth in the assay with HCT-15 colon is 34.3%; in the assay with HT29 colon, 6.41% (active); with SNB-75 CNS, 19.3%; with SNB-19 CNS, 40.2%; in the assay on U251 CNS, 31.3%; in the assay with SK-MEL-5 melanoma it was 53.2%. Moreover, the growth in the assay on LOX IMVI melanoma is 27%; in the assay on SK-MEL-28 melanoma it was 50.3%; with SK-MEL-2 melanoma, 14.9%; in the assay on EKVX NSCLC it was 50%; in the assay on SN12C renal it was 35%; with UO-31 renal, 45.3%. Further, the growth with TK-10 renal was 65.1%; in the assay with ACHN renal, 49.1%; in the assay on CAKI-1 renal, 42.7%; in the assay with CCRF-CEM leukemia, 17%; in the assay with MOLT-4 leukemia it was 25.8%.

In the case of `Brc1ccc2[nH]cc(-c3cncn3CCc3ccccc3)c2c1`, the growth with HCT-15 colon is 52.8%; with HT29 colon it was 65.6%; in the assay on SNB-75 CNS it was 36.7%; with U251 CNS it was 55.7%; with SK-MEL-5 melanoma it was 10.4%; with UACC-62 melanoma it was 52.9%. Further, the growth with LOX IMVI melanoma is 64.1%; in the assay on SK-MEL-28 melanoma, 69.6%; in the assay with SK-MEL-2 melanoma, 55.8%; in the assay with EKVX NSCLC it was 36.6%; in the assay with SN12C renal it was 59.1%; in the assay on UO-31 renal, 52.7%. Further, the growth in the assay on TK-10 renal was -60.4% (active); with ACHN renal, 65.7%; in the assay with CAKI-1 renal it was 35.4%; with A498 renal it was 29.3%; with CCRF-CEM leukemia, 57.9%; in the assay on MOLT-4 leukemia it was 48.6%.

Regarding `COc1cc(/C=C\C(=O)O)ccc1OCc1ccccc1`, the growth was 107% in the assay on HCT-15 colon; 105% with HT29 colon; 103% in the assay on SNB-75 CNS; 84.9% in the assay on U251 CNS; 92.8% in the assay with PC-3 prostate; 94.2% in the assay with SK-MEL-5 melanoma. For the same compound, the growth in the assay on UACC-62 melanoma was 93.2%; in the assay with LOX IMVI melanoma it was 95.7%; with SK-MEL-28 melanoma, 110%; in the assay on SK-MEL-2 melanoma it was 93.5%; in the assay on EKVX NSCLC it was 115%; with SN12C renal, 95%. The growth in the assay on UO-31 renal was 81.4%; with TK-10 renal, 101%; with ACHN renal, 102%; in the assay with CAKI-1 renal it was 99.4%; in the assay on CCRF-CEM leukemia, 98.3%; with MOLT-4 leukemia, 96.3%.

`N=C(N)c1ccc(OCCCCCCCCCCOc2ccc(C(=N)N)cc2)cc1`: the growth in the assay on HCT-15 colon was 37.3%; in the assay with HT29 colon, -90.8% (active); in the assay on SNB-75 CNS, -76.9% (active); in the assay with U251 CNS it was -85.5% (active); with SK-MEL-5 melanoma, -96.1% (active); with UACC-62 melanoma, -97.2% (active). Further, the growth with LOX IMVI melanoma was -97.3% (active); with SK-MEL-28 melanoma, -93.9% (active); with SK-MEL-2 melanoma it was -90.3% (active); with EKVX NSCLC, -84.4% (active); with SN12C renal, -96.3% (active); in the assay on UO-31 renal it was 43.9%. Further, the growth is -93.5% (active) with TK-10 renal; -21.3% (active) with ACHN renal; -94.8% (active) in the assay with CAKI-1 renal; -47.8% (active) with CCRF-CEM leukemia; -61% (active) in the assay with MOLT-4 leukemia.

Take `O=c1c2c(c(=O)n1O)c1c3ccc[nH]c3nc1c1nc3[nH]cccc3c12`: the growth in the assay on HCT-15 colon was 97%; in the assay on HT29 colon, 89.7%; in the assay with SNB-75 CNS, 87%; in the assay on U251 CNS, 64.6%; in the assay with PC-3 prostate, 67.7%; in the assay with SK-MEL-5 melanoma it was 85.8%. Also, the growth in the assay with UACC-62 melanoma is 63%; in the assay with LOX IMVI melanoma, 72.6%; with SK-MEL-28 melanoma, 96.2%; in the assay on EKVX NSCLC, 93.4%; with SN12C renal, 80.5%; in the assay with UO-31 renal, 91%. In addition, the growth in the assay on ACHN renal was 88.3%; in the assay on CAKI-1 renal it was 68.9%; with A498 renal, 94.5%; with CCRF-CEM leukemia it was 28.5%; in the assay with MOLT-4 leukemia, 43.7%.
